Test results taken from ChEMBL document CHEMBL4513216, “Probing the Open Global Health Chemical Diversity Library for Multistage-Active Starting Points for Next-Generation Antimalarials” (ACS Infect Dis, 2020).
The campaign covered roughly 69,000 compounds. About 8,600 (12%) showed an effect of 50% or more. The full list was thinned out, with strong results kept by preference.

Test system: Plasmodium berghei
Assay: Screen against P. berghei liver stage (PbLuc), transformed with Luciferase, at 10uM
Type: functional, HepG2
Settings: tested at 10 uM

Compound | INHIBITION
CC(C)OCCN1CCc2cncnc2C1 | 24.4%
Cc1cnn(CCNCc2cccc(C#N)c2)c1 | 32.2%
Cc1ccc(C(=O)N2CCC3(CC2)C(=O)NCCN3C)cc1O | 4.64%
O[C@H]1[C@H](NCCc2ccccn2)c2ccccc2C12CCNCC2 | 28.7%
Cn1cc(C(NCCc2ccccn2)c2cccc(F)c2)cn1 (stereo unspecified) | -1.75%
Cc1ccc2c(n1)N(CCN(C)C)CCN(C(=O)c1cscn1)C2 | 38.1%
CCc1nc(C2CCCN2C(=O)c2ccc(N(C)C)nn2)no1 (stereo unspecified) | 24.295%
Cc1cccc(C(=O)N2C[C@@H](OCc3ccncc3)[C@@H]3OCCC[C@@H]32)n1 | -69.9%
CCn1c(SCC(=O)N2CCCC2)nc2cc(C)[nH]c2c1=O | 40%
CCN1CC2(CCC1=O)CCN(CCOc1ccc(F)cc1)CC2 | 10.1%
Cc1cnn(CC2CCN(CC(O)CN3CCC(C)CC3)CC2)c1 (stereo unspecified) | 30.4%
CC[C@@H](C)[C@@H](N)C(=O)Nc1cccc(-c2cnc(N)nc2)c1 | 17.4%
O=C1CC(c2ccc(Cl)c(Cl)c2)c2c(n3ccsc3nc2=O)N1 (stereo unspecified) | 36.2%
CCOCCC(=O)N1CCN(CC(C)O)CC1 (stereo unspecified) | 29.4%
Cc1ccccc1SC1CCN(C(=O)C2CNCC(=O)N2)CC1 (stereo unspecified) | 1.37%
COc1ccccc1CN(CCCn1ccnc1)CC1CCOC1 (stereo unspecified) | 43.4%
COCCn1cc2c(n1)C(CNCc1ccc(F)cc1)OCC2 (stereo unspecified) | 13.5%
O=C1O[C@@H]2CN(c3ccncc3)C[C@@H]2N1CCCc1ccc(F)cc1 | 75.2%
CCCc1noc(C[S+]([O-])CC(=O)NCc2ccccc2)n1 (stereo unspecified) | 23.2%
CNc1nc2cn(CCc3ccc(C)cc3)c(=O)c-2c[nH]1 | 3.52%
CC(C)c1noc(CCCC(=O)NC(C)c2ccccn2)n1 (stereo unspecified) | -30.6%
Cc1cc(NC(=O)CN2CCc3c(nc(C(C)C)n3C)C2)n(C)n1 | 36%
CN([C@@H]1CCC[C@@H](n2ccnc2)[C@@H]1O)S(=O)(=O)c1cn(C)cn1 | 13.7%

Compound | INHIBITION
CCc1nsc(N2CCCN(C(=O)COc3ccccc3)CC2)n1 | 53.8%
O=C(NCCNc1cnccn1)N1CCCC1 | 19.4%
Cn1cc(N2CC3(CCN(CC4CCOCC4)CC3)OCC2=O)cn1 | -24.5%
CCCN1CCCC2(CCN(Cc3cncn3C3CCCCC3)C2)C1=O (stereo unspecified) | -21.5%
Cn1c(CN2CCOCC2)cc(=O)c(O)c1CN1CCCC1 | 6.12%
O=C(c1cccnc1)N(Cc1ccncc1)C1CC1 | 14.8%
Cc1ncc(C(=O)NCCNc2ccncc2)s1 | -21.3%
CC(c1nc(C2CC2)no1)N1CCN(Cc2nnc(C3CC3)o2)CC1 (stereo unspecified) | -51.5%
O=C(C1CC1)N1CCC2(CCN2Cc2ccc(F)cc2)C1 (stereo unspecified) | 9.97%
COC[C@H]1CC[C@H]2[C@H](CCN2C(=O)c2ccncc2F)O1 | 8.52%
CN(C)Cc1ccc(C2CCCCN2C(=O)c2cc(=O)[nH]c(=O)[nH]2)cc1 (stereo unspecified) | 16.7%
Cc1c[nH]c(C2COCCN2C(=O)CCc2c(C)n[nH]c2C)n1 (stereo unspecified) | -3.65%
O=C(Cc1ccccn1)N1C[C@H]2CC[C@@H](C1)N(Cc1ccccc1)C2=O | -4.86%
CCN(Cc1cccc(F)c1)Cc1nc2c(cnn2C)c(=O)[nH]1 | 3.73%
Cc1cc(CNC(=O)NCc2ccccc2N2CCOCC2)no1 | 52.4%
COCCCNC(=O)c1cc(OC)c2ccoc2c1 | -25.7%
Cn1cc(CN2CC[C@@H]3[C@@H]2CCN3C(=O)c2cccc(F)c2)cn1 | 10.1%
O=C(NCC(Cc1cccc(F)c1)N1CCCC1=O)C1CCCC1 (stereo unspecified) | 0.923%
Cc1cnc(CNC(=O)C2CCOc3ccccc3C2)cn1 (stereo unspecified) | -3.83%
CN(CC1(CO)CCCC1)[C@@H]1c2ccccc2C2(CCNCC2)[C@H]1O | 2.18%
COc1ccc2cc(C3CN(C(=O)N(C)C)CCO3)ccc2c1 (stereo unspecified) | 85.4%
CCc1ncc(CN2C[C@@H]3CC[C@H]2CN(C(=O)C2CCC2)C3)cn1 | 62.6%
COc1ccccc1CN1C(=O)O[C@@H]2CN(S(=O)(=O)N(C)C)C[C@@H]21 | 7.97%

Compound | INHIBITION
Cc1nnc(C2Cc3ccccc3CN2Cc2nc(C(C)C)no2)o1 (stereo unspecified) | -10.1%
Cn1cc(CC(=O)N2CCC(Nc3cccnn3)CC2)c2ccccc21 | 66.8%
CCN(CC)C(C(=O)Nc1ccc2c(c1)CCC(=O)N2)c1ccccc1 (stereo unspecified) | 56.8%
OC1(CNCCc2nc3c(s2)CCCC3)CCNC1 (stereo unspecified) | -41.6%
Cn1ccc(C(=O)N2C[C@@H]3CN(CC4CC4)CCO[C@@H]3C2)n1 | 27.5%
Cc1ccc(S(=O)(=O)NC(CO)CC(C)C)cc1N(C)C (stereo unspecified) | 31.7%
Cc1nn(C)cc1Cn1c(=O)c(C)nc2ccccc21 | -11.4%
CC(NC(=O)NCc1ccc(Cl)s1)c1ccccn1 (stereo unspecified) | 17.7%
CC(=O)c1ccc(N2CCC(CO)(CCOc3ccccc3)CC2)nc1 | 95.1%
CC(=O)NC1CCCN(Cc2ccc(-n3ccnc3)cc2)C1 (stereo unspecified) | 65.6%
CNC(=O)c1cnc2n1CCN(Cc1cccnc1)C2 | 49.1%
CC(C)c1noc(CN(Cc2ccc(F)cc2)C2CC2)n1 | 82.4%
Cc1cccc2c(CCNS(=O)(=O)C3CCOC3)c[nH]c12 (stereo unspecified) | 39.2%
CCCc1noc(C2CCCCN2C(=O)C2CCCC2)n1 (stereo unspecified) | -11.7%
CC(=O)NCC(=O)N1CCOC2(CCCN(c3cccnc3)C2)C1 (stereo unspecified) | 6.8%
Cc1nc(CN(C)c2nccc(C(F)(F)F)n2)cs1 | 50.1%
CNC(=O)c1cc(NC(=O)Nc2cnn(CC(C)C)c2)ccc1F | 1.56%
O=C(CCc1cc2n(n1)CCCN(C(=O)c1ccncc1)C2)NC1CC1 | 43.2%
CC1CNC(=O)CCN1Cc1cc(O)c2cccc(F)c2n1 (stereo unspecified) | 51.2%
CC(C)Nc1ncnc2c1CCN(C(=O)CC1CCCC1)CC2 | 18.3%
CN(Cc1nnn(CC2CC2)n1)C(=O)c1ccccc1 | 1.74%
Cc1nn(C)c(C)c1C(=O)NN1CCOCC1 | 62.3%
COCCN(C)C(C(=O)O)c1ccc(F)c(Cl)c1 (stereo unspecified) | 40.3%

Compound | INHIBITION
Cc1ocnc1C(=O)N1CCCN(Cc2cscn2)CC1 | 35.3%
COc1ccc2c(c1)Cc1c-2nc(N)c(C#N)c1C1CCOC1 (stereo unspecified) | 73.9%
CCN(C)C[C@@H]1CN(S(=O)(=O)c2cccc(Cl)c2)C[C@@H]1CO | 57.6%
CC(Cn1ccnc1)NC(=O)N1CCCN(Cc2cccs2)CC1 (stereo unspecified) | 21.5%
FC(F)C(F)(F)COCc1ncnn1-c1ccc2c(c1)OCO2 | -98.6%
Cc1noc(-c2ccc(N(C)Cc3ccncc3C)nc2)n1 | -3.58%
Cn1ccnc1CN1CCC2(CC(=O)N(c3ccsc3)C2)C1 (stereo unspecified) | 53.2%
COCCC(=O)N1CC2(CCN(Cc3ccncc3)CC2)C1 | 47.4%
COc1ccc(C)cc1-c1[nH]c2ccccc2c1C(=O)O | 3.52%
O=C(C1CCOC1)N1CCC2(CCN(Cc3nccs3)C2)CC1 (stereo unspecified) | 46.2%
Cc1cc(N(C)C)nc(N2CCN(C(C)c3nc(C)no3)CC2)n1 (stereo unspecified) | -71.2%
COCCCNc1ncnc2c1CCN(C(=O)CC1C=CCC1)CC2 (stereo unspecified) | 48.2%
c1ccc2c(c1)COC1(CCCCC1)N2 | -30%
Cc1nn(C)c(C)c1C1COCCN1C(=O)CCc1ccccc1 (stereo unspecified) | 5.7%
CC(O)c1cn(CC2CCN(C(=O)CN(C)C(C)C)CC2)nn1 (stereo unspecified) | 8.51%
Fc1ccc(OCCCN2CCCC(Cn3cncn3)C2)cc1 (stereo unspecified) | 5.9%
CNc1nc(C)cc(NCc2cc(C)cc3c(C)c(C)[nH]c23)n1 | 87.9%
Cc1nc(C)n(CC2CCCN2CCC(=O)NC2CCCC2)n1 (stereo unspecified) | -38.7%
Cc1nc(-c2nnc[nH]2)sc1C(=O)N1CCCC1c1ccsc1 (stereo unspecified) | 72.5%
CNc1ccc(CC2CCCN(C(=O)c3c(C)noc3C)C2)nn1 (stereo unspecified) | 21.9%
CCNC(=O)c1cn2cc(-c3ccccc3Cl)n(CC3CC3)c(=O)c2n1 | 73.5%
CN(Cc1ccn[nH]1)C(=O)CCC(=O)NC1CCCC1 | 31.2%
CO[C@@H]1CCN(Cc2cccs2)[C@H]1Cc1ccncc1 | 62.5%

Compound | INHIBITION
O=C1CCNc2cc3c(cc2CN1Cc1ccco1)OCO3 | 4.82%
CC(C)c1nc2n(n1)CC(NCc1nnc(C3CC3)o1)CC2 (stereo unspecified) | -2.53%
Cc1nc(-c2ccccc2)ccc1C(=O)N1CCN(CCO)CC1 | 71.2%
Cc1nnsc1C(=O)N1C[C@@H]2CC[C@H]1CN(c1cnccn1)C2 | 4.35%
Cc1cccc(OCCC(=O)N2CCCN(C(N)=O)CC2)c1C | 15.5%
CN1CC[C@H]2OCC[C@@H](C(=O)NCc3ccco3)[C@@H]2C1 | 18.3%
CCn1ncc(CN2C[C@@H]3CCCN3C[C@@H]2CCSC)c1C | 46%
CN(Cc1noc(C2CC2)n1)C1CCN(Cc2ncc[nH]2)C1 (stereo unspecified) | 3.1%
CC(NC(=O)NCc1ccccc1F)(C(=O)O)c1ccco1 (stereo unspecified) | 25.1%
Fc1ccc(C(CNc2ccncn2)N2CCCCC2)cc1 (stereo unspecified) | 5.03%
COCCNc1nc2c(c(NCC3CCOC3)n1)CCNCC2 (stereo unspecified) | 22.3%
NC(=O)CN1CCN(CC2CC2)c2ccccc21 | 58.7%
C[C@H](O)CNc1cc(-c2ccccc2)ncn1 | 26.3%
NC(=O)NC(=O)C(c1ccccc1)N1CCN(Cc2ccccc2)CC1 (stereo unspecified) | 24%
CCOc1ccc(OCC(O)CN2CCN(S(C)(=O)=O)CC2)cc1 (stereo unspecified) | -67.3%
CCN(CC)S(=O)(=O)c1csc(C(=O)N2CCC(C(N)=O)CC2)c1 | 49.9%
c1ccc(OCc2nnc3n2CCN(Cc2ccco2)C3)nc1 | 24.9%
CN(Cc1cccc(F)c1)C(=O)CN1CCCCC1Cn1cncn1 (stereo unspecified) | 13.5%
Cc1nc2ccc(Cl)cn2c1CN1CCN(S(=O)(=O)N2CCCC2)CC1 | 57.55%
